± gives the standard deviation of the averaged measurements. Whole data set: some 25,000 sequences, median “ln(normalized median fluorescence intensity)” near 10, cut for the highest 2% near 12. The full list was thinned out, with the highest values kept by preference.

The subject of this experiment is PfAP2-G AP2 domain (GST-tagged). Description: gcPBM binding intensity (ln(normalized median fluorescence intensity)); higher = stronger DNA binding. The gist of the method:
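Plasmodium falciparum DNA-binding domains carrying a GST tag were expressed in E. coli and applied for 1 h, at about 25 μg on average, to an Agilent 4 × 180k array. The array held primer-extended double-stranded 36-bp intergenic genomic probes together with negative controls, and binding took place in 1× PBS with 1% milk, 0.2 mg/ml BSA, 0.5% salmon testes DNA and 0.03% Triton X-100. An Alexa488 anti-GST antibody detected bound protein, and the array was scanned at 488 nm. Binding intensity is taken as the highest Masliner-normalised natural-log median intensity across replicate spots of either probe orientation.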
On to “TATATTTATAACAACACACACAGATCATAAAACTGC [CACACA_site7086]”, for which the “gcPBM binding intensity (ln)” value was found to be 10.2 ± 0.12.

For the sequence “AAAAATTTATTTAAAAGTACATAAAATAAAGGTGGA [XGTACX_site7591]”, the “gcPBM binding intensity (ln)” value turned out to be 11.4 ± 0.69.

“AGTATAACTTTTGCGCGTACACACATTTATCCTCTT [XGTACX_site429]”: the “gcPBM binding intensity (ln)” value was found to be 11.6 ± 0.72.

As to “ATATATAATTTTTGCTGTACACAAAATATTAATTTA [XGTACX_site2057]”, the “gcPBM binding intensity (ln)” value turned out to be 11.5 ± 0.86.

With “GATATAATTATGTGTACACAATTTTTTTTTTTTTTT [CACACA_site4501]”, the “gcPBM binding intensity (ln)” value is 11.7 ± 0.87.

For “TTTTTTTTTTTTTAATGTACCCATGGGCACATAGGT [XGTACX_site486]”, the “gcPBM binding intensity (ln)” value was 11.4 ± 1.

In the case of “TATTTATAAATTTACACACACACATGTGAACATAAA [CACACA_site1909]”, the “gcPBM binding intensity (ln)” value is 10.2 ± 0.14.

As to “ATTTTAGAATTTAATACACACAAAAAAAAAAAATTA [CACACA_site3704]”, the “gcPBM binding intensity (ln)” value was found to be 10 ± 0.33.

With “ACCCAAGAGAAAAGAGAAAGAAATATGTGTATATTG [GTGCAC_negctrl_site214]”, the “gcPBM binding intensity (ln)” value came to 9.92 ± 0.042.

“TGGAATAATACGCGTACACACATATATATATTAATA [CACACA_site131]”: the “gcPBM binding intensity (ln)” value was 11.8 ± 0.97.

On to “CATTTTATTTTAATATGTACTTAAAGAAAAAAAATT [XGTACX_site7670]”, for which the “gcPBM binding intensity (ln)” value worked out at 11.2 ± 0.82.

As to “ATATGTTCCGAAGGTTGTACACACATAGAAATATAC [XGTACX_site8227]”, the “gcPBM binding intensity (ln)” value was found to be 11.6 ± 1.

In the case of “GTATATATTTAAACACGTACACAAAACCCAAAAAAT [XGTACX_site8110]”, the “gcPBM binding intensity (ln)” value was found to be 11.8 ± 0.96.

In the case of “AAAAAAAATATATAAACACACATATTTATATACTCA [CACACA_site4984]”, the “gcPBM binding intensity (ln)” value amounted to 9.665 ± 0.092.

In the case of “TATCCATTATTTAAAAGTACAAAAAACGATTTACAC [XGTACX_site2979]”, the “gcPBM binding intensity (ln)” value was found to be 11.3 ± 0.8.

Take “AAATATATATATTTACGTACATATATACAAATAGAG [XGTACX_site6067]”: the “gcPBM binding intensity (ln)” value was determined as 11.4 ± 0.81.

With “ATTATGATTTTATAGAACTGAACATTTACATTAAAT [GTGCAC_negctrl_site192]”, the “gcPBM binding intensity (ln)” value is 9.855 ± 0.064.

In the case of “TGTACAAATATGTACACACACACATATATATATATA [CACACA_site584]”, the “gcPBM binding intensity (ln)” value came out at 11.4 ± 0.91.

“GTTTTTGAGTAGTACACACACAATAAGGATGGATTC [CACACA_site3192]”: the “gcPBM binding intensity (ln)” value was 11.5 ± 0.97.

With “ATACATACATATATATGTACTTATATTTTACACATT [XGTACX_site1688]”, the “gcPBM binding intensity (ln)” value stood at 11.2 ± 0.75.

Consider “TGAATAAATAAGATACGTACACACATATACAAAATA [XGTACX_site7758]”, for which the “gcPBM binding intensity (ln)” value was 11.5 ± 0.83.

With “AATGGAAATTTTTCTTGTACACATATATGACATGTT [XGTACX_site1691]”, the “gcPBM binding intensity (ln)” value came out at 11.3 ± 0.86.

“ACCATACATACATACACACACACACGCATATTTATA [CACACA_site7386]”: the “gcPBM binding intensity (ln)” value came to 10.4 ± 0.28.

For “AATTTATGTTTTAAAAGTACTTTTCTAATTTATAAA [XGTACX_site1593]”, the “gcPBM binding intensity (ln)” value was 11.1 ± 0.72.

On to “AAAAAAAAAAAAATACGTACACAAAAAATTGCAAAG [XGTACX_site5663]”, for which the “gcPBM binding intensity (ln)” value stood at 11.6 ± 0.81.

In the case of “ATCTTTCGAACATGTACACACAGAAAAAAAAAAAAA [CACACA_site5393]”, the “gcPBM binding intensity (ln)” value was found to be 11.3 ± 1.

Take “TATATATATATATATGCATGTACATATATTTGTTAT [TGCATGCA_site379]”: the “gcPBM binding intensity (ln)” value was determined as 11.1 ± 0.42.

As for “AAAATAACGAGTCAAACACACATATATATATATATA [CACACA_site2039]”, the “gcPBM binding intensity (ln)” value turned out to be 10.1 ± 0.25.

Take “ATAATAAATAAATAATGTACATATGAAAGAATAAAT [XGTACX_site8355]”: the “gcPBM binding intensity (ln)” value stood at 11.1 ± 0.49.

As for “AATGGAAAAATAGGCACACACACATAAATACAGATA [CACACA_site4844]”, the “gcPBM binding intensity (ln)” value is 10.3 ± 0.18.

For the sequence “AAGGATATAAAAAAACGTACGTACGATAATATAATT [XGTACX_site1292]”, the “gcPBM binding intensity (ln)” value is 11.6 ± 0.91.

Turning to “GGTTCATTAAAGTGTACACATAAATACCGTAACATT [CACACA_site6002]”, the “gcPBM binding intensity (ln)” value stood at 11.9 ± 1.

With “TAATATGAAAAGTGTACACACGCACAGACAAAAAAA [CACACA_site5594]”, the “gcPBM binding intensity (ln)” value is 11.6 ± 0.95.

In the case of “TTTTTTTTTGGGTGTACACATGAATATATATTTTTT [CACACA_site5254]”, the “gcPBM binding intensity (ln)” value came out at 11.7 ± 0.95.

As for “AGTAATAAATTTTATACATGCATAAAAAAAAAAAAA [TGCATGCA_site661]”, the “gcPBM binding intensity (ln)” value is 9.72 ± 0.27.

For the sequence “TGTTCCGAAGGTTGTACACACATAGAAATATACATA [CACACA_site3874]”, the “gcPBM binding intensity (ln)” value is 11.6 ± 0.74.

Consider “TAAGAAAAAGGCACACGTACATAATTCAAAATAAAT [XGTACX_site982]”, for which the “gcPBM binding intensity (ln)” value worked out at 11.3 ± 0.67.

Take “TATATATTTTGTGTCTGTACACATATTATTAATTCC [XGTACX_site7507]”: the “gcPBM binding intensity (ln)” value came out at 11.4 ± 1.

Take “GTCTGCATATGGATACGTACACATATATATTAATGT [XGTACX_site2260]”: the “gcPBM binding intensity (ln)” value was 11.7 ± 0.91.

Consider “TTTTTATAAAAATTATTAAAAAAATTATTTATAGCT [CACACA_negctrl_site265]”, for which the “gcPBM binding intensity (ln)” value is 9.54 ± 0.12.

With “ATGAATTAACCTAATCGTACAATAAATATTATTATA [XGTACX_site596]”, the “gcPBM binding intensity (ln)” value was 11 ± 0.81.

Consider “ACGTAATAAAATAGTTGTACAACTTTTTATAATATA [XGTACX_site4393]”, for which the “gcPBM binding intensity (ln)” value was found to be 11.8 ± 1.1.

As for “TTATATTTTTTTGAGTGTACTTTTTGTGTAAAATTC [XGTACX_site2155]”, the “gcPBM binding intensity (ln)” value was found to be 11.5 ± 0.84.

Take “AAATTATAATATAATACACACATAAAAAAAAAATCA [CACACA_site3634]”: the “gcPBM binding intensity (ln)” value is 9.975 ± 0.049.

Take “AGGCACAAAATTAAATGTACATATATATATATATAT [XGTACX_site3323]”: the “gcPBM binding intensity (ln)” value is 11 ± 0.6.

For the origin of these results see the supplement of paper PMC11417369.
